SMILES strings stand for the structures. Values joined by “and” are separate entries in the source; they are usually repeats but may differ in a detail not shown here. Identical values can stand only once. Unmarked numbers belong to inactive results.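 The calls were made as follows: active = AUC reduced over 20% with Padj below 0.05 in at least 2 of 3 replicates; inactive = otherwise.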

For the assay, the system named is Parabacteroides distasonis. In words: growth AUC relative to DMSO control (median of replicates) (fraction); higher = more growth (less inhibition), active = hit call of the paper. The note with it: 20 µM; 24 h. Summed up:
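Gut bacterial monocultures were grown anaerobically at 37 °C in mGAM, starting at OD600 0.05, with 20 µM compound (1% DMSO) in round-bottom 96-well plates under pierced gas-permeable seals. OD600 was read hourly for 24 h. Area under the growth curve (minimum OD set to 0) was normalised to the plate median of DMSO controls, or to row and column medians on the industrial chemical plate. The value is the median of three biological replicates grown on separate days.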
Turning to `Nc1cc(Cl)cc(C(=O)O)c1Cl`, the “growth AUC” value is 1.01.
The value for `CCOP(=S)(OCC)Oc1cnccn1` was 1.
The value for `O=C(O)C(F)(F)C(F)(F)C(F)(F)C(F)(F)C(F)(F)C(F)(F)C(F)(F)C(F)(F)F` was 1.18; that for `CCOP(=S)(OCC)SCSCC` was 0.921.
With `CCOCn1c(-c2ccc(Cl)cc2)c(C#N)c(Br)c1C(F)(F)F`, the “growth AUC” value was 0.924.
The value for `CCS(=O)(=O)c1cccnc1S(=O)(=O)NC(=O)Nc1nc(OC)cc(OC)n1` was 1.02; that for `CCNc1nc(NC(C)C)nc(SC)n1` was 1.01; that for `CN1COCN(Cc2cnc(Cl)s2)/C1=N/[N+](=O)[O-]` was 0.991.
For the compound `COP(=S)(NC(C)C)Oc1ccccc1C(=O)OC(C)C` (centres undefined), the “growth AUC” value was 0.53 (active).
The same measure for `COC(=O)C(C)(Cl)Cl`: 1.05; for `CCCCOCN(C(=O)CCl)c1c(CC)cccc1CC`: 0.963.
The same measure for `CC1(C)C(C=C(Cl)Cl)C1C(=O)OC(C#N)c1ccc(F)c(Oc2ccccc2)c1` (mixture of isomers): 0.96.
The same measure for `CCOC(=O)CC(SP(=O)(OC)OC)C(=O)OCC` (centres undefined): 0.902; for `CCNc1nc(Cl)nc(NC(C)C)n1`: 1.05; for `Cc1cccc(C)c1N`: 1.01.
With `CN(C)C(=O)Nc1ccc(Cl)cc1`, the “growth AUC” value was 0.938.
The value for `CCCCNC(=O)n1c(NC(=O)OC)nc2ccccc21` was 0.945; that for `N#Cc1cc(I)c(O)c(I)c1` was 0.814.
The same measure for `CCOP(=S)(OCC)Oc1cc(Cl)c(Br)cc1Cl`: 0.891; for `Cc1cnc(C2=NC(C)(C(C)C)C(=O)N2)c(C(=O)O)c1` (centres undefined): 1.07; for `CC1(C)CCC(Cc2ccc(Cl)cc2)C1(O)Cn1cncn1` (centres undefined): 0.927.
The value for `CCCN(CCC)c1c([N+](=O)[O-])cc(S(C)(=O)=O)cc1[N+](=O)[O-]` was 0.967; that for `Cc1occc1C(=O)Nc1ccccc1` was 0.971; that for `CCCOCC(=Nc1ccc(Cl)cc1C(F)(F)F)n1ccnc1` was 0.746 (active).
On to `Nc1cc(Cl)cc(Cl)c1`, for which the “growth AUC” value is 1.
The value for `O=C(O)COc1cc(Cl)c(Cl)cc1Cl` was 1.
The same measure for `Cc1cc(Cl)ccc1N=CN(C)C`: 1.03; for `CNC(=O)Oc1cc(C)cc(C(C)C)c1`: 0.979.
Regarding `CCOc1cc(Oc2ccc(C(F)(F)F)cc2Cl)ccc1[N+](=O)[O-]`, the “growth AUC” value is 1.01.
For the compound `O=[N+]([O-])c1c(Cl)c(Cl)c(Cl)c(Cl)c1Cl`, the “growth AUC” value was 0.969.
As for `CC(Cc1ccc(C(C)(C)C)cc1)CN1CCCCC1` (centres undefined), the “growth AUC” value was 0.946.
The same measure for `CNC(=O)c1cc(C#N)cc(C)c1NC(=O)c1cc(Br)nn1-c1ncccc1Cl`: 1.02.
The same measure for `O=P(Oc1ccccc1)(Oc1ccccc1)Oc1ccccc1`: 0.594 (active); for `CC(=NC#N)N(C)Cc1ccc(Cl)nc1`: 1.02 and 1.
The value for `CO/N=C(/C1=NOCCO1)c1ccccc1Oc1ncnc(Oc2ccccc2Cl)c1F` was 0.678 (active); that for `Cc1ccn2nc(S(=O)(=O)Nc3c(F)cccc3F)nc2n1` was 1.02.
Turning to `N#Cc1c(Cl)c(Cl)c(Cl)c(C#N)c1Cl`, the “growth AUC” value was 0.682 (active).
The value for `C=CCC1=C(C)C(OC(=O)[C@@H]2[C@@H](C=C(C)C)C2(C)C)CC1=O` (some centres undefined) was 0.9.
The same measure for `O=C(O)CNCP(=O)(O)O`: 1.01.

Source of the values: the supplement of paper PMC12669032.
